Assay results published in ChEMBL document CHEMBL3988442, “University of Dundee, Small-Polar-MMV Screening Library” (2021).
In all, about 38,000 compounds went through this assay and about 1,200 (3.2%) showed an effect of 50% or more. The median lay at about -58%. Many of the other results were omitted from the sample, so strong results are more common in it than they were.

Test system: Plasmodium falciparum
Assay: Calibr Malaria Delayed Death Assay SOP
Type: functional, organism-based
Set-up: scale not given: in the data most compounds retested in dose-response had high values
Conditions: concentration 4.99e-06 (unit not given; other assays of the set use mol/L)

Row | SMILES | Percent Effect [%]
1 | Cc1ccc(-c2cc(CNc3ncnc4c3CCNCC4)no2)cc1 | 62.41
2 | O=C(COc1cccc2c1CCC2=O)NCCOc1ccccc1 | -101.5
3 | CO[C@@H]1CCN(Cc2ccoc2)[C@@H]2CN(Cc3ccco3)C[C@@H]21.O=C(O)C(F)(F)F.O=C(O)C(F)(F)F | 46.48
4 | CC(NCC1CCN(CCO)CC1)c1ccc(C(F)(F)F)cc1 (centres undefined) | 88.54
5 | CN1CCOC(CNC(=O)C2(c3cccc(C(F)(F)F)c3)CCCC2)C1 (centres undefined) | 55.27
6 | CC(C)n1ccnc1C1CCN(C(=O)c2cc[nH]n2)CC1 | -87.6
7 | CC(C)N(C)[C@@H]1CCN(S(C)(=O)=O)[C@H]1Cc1ccccc1 | 53.16
8 | Cc1cc(C)n2c(CCCNS(=O)(=O)c3cccs3)nnc2n1 | -65.33
9 | Cc1cc(N2CCC(NC(=O)CCc3ccco3)CC2)nc(C)n1 | -35.38
10 | COc1ccc(S(=O)(=O)N2CCC(Cn3ccnc3)CC2)cc1 | -82.14
11 | COCC(C)NCc1nc(-c2ccc(C)cc2)c(-c2ccccn2)[nH]1 (centres undefined) | 45.68
12 | COc1ccccc1N1CCC(N2CCOCC(CO)C2)CC1 (centres undefined) | 27.34
13 | CCOC(=O)N1CCc2ccccc2C12CCNCC2.Cl | 52.81
14 | CCCN1CCC2(CC1)COc1ccccc1S(=O)(=O)N(CC1CC1)C2.O=C(O)C(F)(F)F | -32.31
15 | COc1ccc(N2CCCC3(C2)CN(c2nncs2)CCO3)cc1 (centres undefined) | 87.98
16 | c1cnn(CC2CN(Cc3nc(-c4ccoc4)no3)CCO2)c1 (centres undefined) | -25.36
17 | COc1c(C)cnc(CN2CCn3c(nnc3C(C)C)C2)c1C | -75.36
18 | Cc1nnc(NC(=O)CN2CCOC(Cn3cccn3)C2)s1 (centres undefined) | -152.2
19 | CC(=O)Nc1ccc(CN(C)Cc2snnc2C)cc1 | -153.1
20 | CN(C)C(CNS(=O)(=O)c1cc(F)ccc1F)c1cccn1C (centres undefined) | 52.76
21 | c1ccc(Cc2n[nH]c(C3CCOC3)n2)cc1 (centres undefined) | -53.42
22 | CC(c1nc(C(C)(C)C)no1)S(=O)(=O)CC(=O)N(C)C (centres undefined) | -171.7

Row | SMILES | Percent Effect [%]
23 | O=C(CC1CCCC1)NCCNCc1cccc2c1OCCO2 | 71.86
24 | O=C(COc1ccccc1Br)N1CCOc2ccncc21 | -65.13
25 | Cc1cc(C)nc(NC2CCC(=O)N(C)C2)n1 (centres undefined) | -38.75
26 | Cc1n[nH]c(C)c1-c1cc(-c2cccc(O)c2)nc(N)c1C#N | -75.89
27 | COCC(c1ccccn1)N(C)C(=O)c1cc(-c2ccccc2O)n[nH]1 (centres undefined) | -47.61
28 | CC(=O)NCC1CCCN(Cc2nc(Cc3ccccc3F)no2)C1 (centres undefined) | -62.96
29 | CN(Cc1cccnc1)[C@@H]1CN(c2ncc(F)cn2)[C@@H]2CCCO[C@H]12 | -11.41
30 | CC(C)c1nnc(CN2CC(n3cccn3)Cc3ccccc32)o1 (centres undefined) | -227.8
31 | CCc1c(C)sc2c1c(N)nc(=O)n2CCN(C)C | 14.15
32 | CCOC(=O)C1(Cc2ccccc2)CCCN(Cc2nccn2CC)C1 (centres undefined) | 71.35
33 | O=C(NC1CCN(c2cccc(C(F)(F)F)n2)CC1)C1CC1 | -20.01
34 | COCCNC(=O)NCCc1cccc(OC)c1O | -51.73
35 | CN1C[C@H](O)[C@]2(CCN(C(=O)NCc3ccccc3)C2)S1(=O)=O | -19.04
36 | Cn1nccc1-c1nnn2c1COC(CNCc1nccs1)C2.O=C(O)C(F)(F)F (centres undefined) | -38.88
37 | COc1ccc(Cn2cc(C(=O)N(C)Cc3ccn[nH]3)nn2)cc1 | -12.45
38 | CC(C)(C)OC(=O)N1CCCN(Cc2ccon2)c2ccccc21 | 84.05
39 | O=C(C1CCCO1)N1CCC2(CC1)COCCN(Cc1cccnc1)C2.O=C(O)C(F)(F)F.O=C(O)C(F)(F)F (centres undefined) | -101.1
40 | CN1C(Cn2cccn2)C[C@@H]2CN(Cc3nccs3)CC[C@@H]21 (some centres undefined) | -108.4
41 | COC1CCN(C(=O)Cn2ncc(N3CCCCC3)cc2=O)C1 (centres undefined) | -24.14
42 | CCN1CCN(C2CCN(CCOc3ccc(F)cc3)CC2)C1=O | -7.395
43 | OCCN1CCN(Cc2coc(-c3cccc(F)c3)n2)CC1 | -200.4
44 | c1ccc(Cc2noc(CN3CCCCC3Cn3cccn3)n2)cc1 (centres undefined) | -99.91

Row | SMILES | Percent Effect [%]
45 | CN1CCN(C[C@@H]2OC[C@H]3CN(CCc4ccccc4)CC[C@H]32)CC1.O=C(O)C(F)(F)F.O=C(O)C(F)(F)F.O=C(O)C(F)(F)F | 64.83
46 | CS(=O)(=O)CCCN(CCCO)C1CCc2ccccc21 (centres undefined) | -127.8
47 | CC(C)OCCN1CCN(c2ccc(Cl)cn2)CC1 | -78.08
48 | O=S(=O)(c1ccc(F)cc1Cl)N1CCCC1c1ccncc1 (centres undefined) | -22.12
49 | Cc1nccn1CCCN1CCCC(c2ccccc2)C1 (centres undefined) | 77.62
50 | NC(=O)Cc1ccc(OCc2noc(C(=O)N3CCCC3)n2)cc1 | -126.1
51 | CN(C)C1CCN(c2cc(-c3ccccc3)nc3ccnn23)C1 (centres undefined) | 51.07
52 | c1cc(-c2ccc3c(c2)C2(CCNCC2)CC3)ccn1 | -27.62
53 | Cc1cccc(NC(=O)c2cccc(OCc3nnnn3C)c2)n1 | 80.42
54 | Cc1nc[nH]c1CN(C)CC1CCCN(CCc2ccc(Cl)cc2)C1 (centres undefined) | 82.22
55 | O=C(CCc1ccccc1)N1CCCCC1Cn1cccn1 (centres undefined) | -77.88
56 | OCCN1CCN(Cc2cc(Cl)cc3cccnc23)CC1 | -35.44
57 | Cc1noc([C@@H]2C[C@@H]3CCN(c4nnc(C)s4)C[C@H]3O2)n1.O=C(O)C(F)(F)F | -44.29
58 | Cc1cc(CNC(=O)c2ccno2)c(C)o1 | -93.35
59 | O=C(CSc1ccc2c(c1)OCCO2)NS(=O)(=O)c1ccccc1Br | -14.98
60 | C[C@@H]1CN(C2(C(=O)N3CCOCC3)Cc3ccccc3C2)C[C@H](C)O1 | -24.87
61 | O=C(O)C(F)(F)F.OCCN1CCC2(CCc3cc(-c4ccoc4)ccc32)CC1 | 60
62 | O=C(C(c1ccccc1)S(=O)(=O)c1ccccc1)N1CCCCC1 (centres undefined) | -134.4
63 | COCCNC(=O)Cn1c(-c2ccc(Cl)cc2)nc(C)c(CCO)c1=O | -30.51
64 | N#Cc1cc(C#N)c(SCC(=O)NCc2ccc(F)cc2)nc1N | -76.83
65 | CCC1CN(CC(=O)NCCN(CC)CC)c2ccccc2S1 (centres undefined) | 75.77
66 | NC(=O)c1ccccc1NC(=O)CCN1CCN(CCO)CC1 | -1.535

Row | SMILES | Percent Effect [%]
67 | CCc1ncnc2c1CCN(S(=O)(=O)CC)CC2 | -41.95
68 | CC(C(=O)NCc1ccco1)N1CCN(Cc2nccn2C)CC1 (centres undefined) | -39.34
69 | CCN1C[C@H]2[C@@H](C1)N(c1ncc(F)cn1)CC[C@H]2OC.O=C(O)C(F)(F)F.O=C(O)C(F)(F)F | 33.74
70 | COC1CCN(CCNC(=O)NC(C)c2ccc(F)c(F)c2)CC1 (centres undefined) | 45.3
71 | CC1=N[C@@]2(CC[C@@H]3CN(Cc4ccccc4F)C[C@@H]32)C(=O)N1CC1CC1.O=C(O)C(F)(F)F | 66.32
72 | Cn1cnc2nc3n(c2c1=O)CCC3 | -114.6
73 | C[C@@H]1CN(Cc2ccncc2)C[C@]1(C)O | -25.52
74 | CC(=O)N(C)c1nc(CN2CCCC2c2cnn(C)c2)cs1 (centres undefined) | -87.18
75 | Cn1cc(-c2nc(CN3CCc4c(ncn4C4CC4)C3)cs2)cn1 | -33.38
76 | CC(C)COCCCNC(=O)c1cccnc1N1CCOCC1 | -144.5
77 | O=C(O)C(F)(F)F.O=C(O)C(F)(F)F.c1cnc(N2CCOCC3(CCCN(CC4CCOCC4)C3)C2)nc1 (centres undefined) | -11.39
78 | OC1CCN(Cc2ccc(CNc3ccc(Cl)cn3)cc2)CC1 | -61.51
79 | CCN1CC2(CCN(C(=O)N(C)C)CC2)COc2ccccc2S1(=O)=O | -20.19
80 | COc1ccc(CN2C[C@@H](CN(C)CCO)[C@@H](CO)C2)cc1Cl | -13.19
81 | COc1cccc(CN2CCCC2c2c(C)nn(C)c2C)c1 (centres undefined) | 21.41
82 | CCOCC1CN(C(=O)c2cnccn2)Cc2cnn(CC3CC3)c21.O=C(O)C(F)(F)F (centres undefined) | -137.9
83 | COc1cc(C(=O)NCc2ccc3c(c2)CCCN3C)cc(OC)c1Br | 65
84 | CN(C)C(=O)CN1CCO[C@H]2CN(Cc3cccc(F)c3)C[C@H]21 | -27.48
85 | CN1CCCc2c1nc1c(c2N)CCC1 | -51.79
86 | Cc1ccc(NC2CCN(C(=O)COc3ccccc3)CC2)nn1 | -125.7
87 | Cc1ccc(N2C[C@H]3CCC[C@@H](CN(C)C)[C@H]3C2)nn1.O=C(O)C(F)(F)F | -59.72
88 | Cc1c(C(=O)NCCC(C)C)nnn1-c1cccc2c1CCN(C)C2 | -15.36

Row | SMILES | Percent Effect [%]
89 | O=C(NCC(O)c1ccc(Cl)c(F)c1)NC1CC=CC1 (centres undefined) | -17.82
90 | CCCc1nnsc1C(=O)NCC(O)c1ccc(SC)cc1 (centres undefined) | -63.08
91 | Cc1cc(C)n(-c2cncc(NCCNS(C)(=O)=O)n2)n1 | -82.28
92 | COc1ccc(C)cc1CN1CCN(Cc2nccn2C)CC1 | -87.98
93 | COc1ccc(COCC(O)CNC(=O)c2cc(C)oc2C)cc1 (centres undefined) | -54.86
94 | COc1ccc(C[C@H]2CN(c3cc(OC)ncn3)CC[C@@H]2OC)cc1.O=C(O)C(F)(F)F | -3.62
95 | CC(C)(C)NC(=O)C1CCCCN1Cc1nccn1CC(F)(F)F (centres undefined) | -48.44
96 | CCOc1cccc(CNC(C)c2ccc(-n3ccnc3)cc2)c1O (centres undefined) | 74.87
97 | FC1(F)CCNCC12CCN(c1ncccn1)C2 (centres undefined) | 17.29
98 | CC(C)(C)n1cc(C2=CCN(CCNC(N)=O)CC2)cn1 | -173.3
99 | Cc1nnc(N2CC[C@H](OCC3CC3)[C@@H](Cc3ccccc3)C2)s1.O=C(O)C(F)(F)F | -5.425
100 | O=S(=O)(Cc1ccccc1)NCc1ccco1 | -115.6
101 | Cc1cc(F)ccc1CN1CCCC(O)(CN2CCCC2)C1 (centres undefined) | 66.53
102 | c1ccc(Oc2nccc3occc23)c(CN2CCCCC2)c1 | 71.51
103 | CSCC(=O)N1CCOC(c2nc(C(C)C)n[nH]2)C1 (centres undefined) | -97.79
104 | Cc1ccc(CNc2cc3c(cc2Cl)NC(=O)CO3)cc1C | -53.48
105 | Cc1ccc(C(C(=O)NCCN2CCC(CO)CC2)N(C)C)cc1 (centres undefined) | -10.34
106 | CN(Cc1cccc(F)c1)C(=O)CN1CCOC(Cn2cncn2)C1 (centres undefined) | -118.2
107 | Cc1cnn(CCNCc2csc(COc3ccccc3)n2)c1 | 42.25
108 | CCN1CCC2(CC1)CC(NCc1cccc(C)n1)c1ccccc1O2.O=C(O)C(F)(F)F.O=C(O)C(F)(F)F.O=C(O)C(F)(F)F (centres undefined) | 91.27
109 | O=C(NCCNc1ccc(Br)cn1)c1ccc(O)cc1 | -25.48
